From PubChem BioAssay AID1851 (National Center for Advancing Translational Sciences (NCATS), 2009)
Out of some 16,000 compounds screened, about 4,000 (25%) were called active. Another 26% or so got no clear call; they are omitted. Calls come from the whole dose curve; as a rule, active = well fitted curve in the direction sought with a large enough effect; inconclusive = small, poorly fitted or top-dose-only effect, or effect the other way; inactive = no such curve, though single readings can be large or run the other way. Only a sample is shown.

Each compound was assayed against Cytochrome P450 2C9 (Homo sapiens) (UniProt P11712) (assay: Cytochrome panel assay with activity outcomes). Details: recombinant CYP, pro-luciferin dealkylation, luminescence, p450-cyp2c9; series mostly up to 57.1 µM; activity, negative = inhibition: at the top concentration.
% is set by controls: 0 for no effect and ±100 for the full control effect.

Chain of Cytochrome P450 2C9 (Homo sapiens) (P11712 whole entry, looked up): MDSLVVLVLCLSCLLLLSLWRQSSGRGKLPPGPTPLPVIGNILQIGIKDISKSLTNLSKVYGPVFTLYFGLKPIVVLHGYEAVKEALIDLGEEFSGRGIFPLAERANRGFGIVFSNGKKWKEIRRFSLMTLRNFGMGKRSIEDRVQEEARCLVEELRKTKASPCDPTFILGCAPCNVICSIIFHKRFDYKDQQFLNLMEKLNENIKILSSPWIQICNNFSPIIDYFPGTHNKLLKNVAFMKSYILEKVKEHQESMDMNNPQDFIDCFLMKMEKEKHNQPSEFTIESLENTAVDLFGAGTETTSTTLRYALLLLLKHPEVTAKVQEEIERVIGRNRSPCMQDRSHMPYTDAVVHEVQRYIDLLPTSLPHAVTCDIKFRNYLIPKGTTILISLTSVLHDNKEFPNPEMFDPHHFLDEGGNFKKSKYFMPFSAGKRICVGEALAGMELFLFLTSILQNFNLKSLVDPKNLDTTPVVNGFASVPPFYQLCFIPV

Row | SMILES | AC50 | activity, negative = inhibition
1 | COC(=O)CCC(=O)Nc1cccc(C(=O)Nc2cccc(Cl)c2)c1 | 3.16 µM (active) | 
2 | CO[C@@H]1COC(=O)CC=C[C@@H](C)[C@@H]2C=C[C@H](O)[C@@H](COC(=O)[C@H](C)NC(=O)CC=C[C@H]1C)O2 |  | -4.45% [at 11.4 µM] (inactive)
3 | COC(=O)N1CCC2(CC1)CN(c1ccccn1)C2 |  | 0.409% (inactive)
4 | CC(C)(N)C(=O)N[C@@H]1C(=O)N2[C@@H]1SC(C)(C)[C@H]2C(=O)O |  | 14.5% [at 11.4 µM] (inactive)
5 | CCCOc1ccc(C(=O)NC(=S)Nc2nc3ccc(C)cc3s2)cc1 |  | -22.2% (inactive)
6 | COc1ccc2c(=O)cc(-c3ccncc3)oc2c1OC |  | -7.78% [at 11.4 µM] (inactive)
7 | CC(C)(SCc1ccccc1)[C@H](N)C(=O)O |  | -5.67% [at 11.4 µM] (inactive)
8 | Cc1c(C(=O)Nc2cccc(C(F)(F)F)c2)oc2ccc(S(=O)(=O)N3CCOCC3)cc12 | 1.41 µM (active) | 
9 | O=c1[nH]cc(CS(=O)(=O)Cc2c[nH]c(=O)[nH]c2=O)c(=O)[nH]1 |  | -2.59% [at 11.4 µM] (inactive)
10 | CC(C)(C)c1ccc(C2CC2C(=O)N/N=C\c2cc3ccccc3nc2Cl)cc1 (stereo not given) | 3.55 µM (active) | 
11 | CCOC(=O)c1ccc(N/C=C/C(=O)c2ccc(OC)cc2)cc1 |  | 13.1% (inactive)
12 | COc1ccc(NC(=O)CCOc2ccccc2)cc1 | 11.2 µM (active) | 
13 | COc1ccccc1CNc1ncncc1-c1cccc(NS(C)(=O)=O)c1 |  | -27.7% [at 2.29 µM] (inactive)
14 | CC(=O)Nc1ccc(N2C(=O)CC(c3ccccc3)CC2=O)cc1 |  | -18% (inactive)
15 | C#CCOC(=O)Nc1ccc(=O)n(Cc2c(Cl)cccc2Cl)c1 | 1.58 µM (active) | 
16 | Cc1ccc(S(=O)(=O)N[C@H](CO)C(=O)O)cc1 |  | -14.1% [at 11.4 µM] (inactive)
17 | CCN(CC(=O)Nc1ccc([N+](=O)[O-])cc1OC)c1ccccc1 | 2.82 µM (active) | 
18 | COc1ccccc1NC(=O)Nc1nc(-c2cccnc2)nc2ccccc12 |  | 25.8% (inactive)
19 | COc1ccccc1CCn1c(=O)c(-c2ccc(Cl)cc2)nc2cncnc21 | 3.98 µM (active) | 
20 | Cc1cccc(N/C(N)=N/c2nc(C)cc(C)n2)c1 |  | -1.74% (inactive)
21 | C(/C=C/c1ccco1)=N/N1CCN(c2ccccc2)CC1 |  | -16.4% (inactive)
22 | O=C(CSc1nc2ccccc2s1)Nc1nccs1 |  | -21% (inactive)
23 | Cc1c(C)c(C)c(CC2(C)CSC2)c(CC2(C)CSC2)c1C |  | 11.8% [at 11.4 µM] (inactive)

Row | SMILES | AC50 | activity, negative = inhibition
24 | Cc1nc(NS(=O)(=O)c2ccccc2C)c2c3c(sc2n1)CCC3 | 2.51 µM (active) | 
25 | C[C@@H](C1=C(CCN(C)C)Cc2ccccc21)c1ccccn1 | 0.501 µM (active) | 
26 | CCOC(=O)N/N=C/c1ccc(C)o1 |  | -28.6% (inactive)
27 | COc1ccc(C(=O)N/N=C2/SCC(=O)N2Cc2ccc3c(c2)OCO3)cc1OC | 14.1 µM (active) | 
28 | CN1CCN(c2ncnc3ccc(-c4cccc(C#N)c4)cc23)CC1 |  | 10.4% [at 2.29 µM] (inactive)
29 | CCC(Sc1nc2n[nH]c(C)c2c(=N)n1-c1cccc(Cl)c1)C(=O)NCCOC (stereo not given) | 4.47 µM (active) | 
30 | O=C(O)c1cc(-c2ccc3cc4c(cc3c2)OCO4)nc2ccccc12 |  | -17.1% [at 11.4 µM] (inactive)
31 | Cc1noc(C)c1C(=O)N1CCC[C@@]2(CCN(c3ncccn3)C2)C1 |  | -5.51% (inactive)
32 | Fc1ccc(C2CC(c3ccco3)=NN2c2ccccc2)cc1 (stereo not given) | 1.41 µM (active) | 
33 | COc1cccc(-c2ccc3ncnc(NCc4cnc(C)cn4)c3c2)c1 |  | -22.3% [at 2.29 µM] (inactive)
34 | CCNc1ncc2nc(-c3ccc(OC)cc3)c(=O)n(CCOC)c2n1 |  | 9.61% (inactive)
35 | CS(=O)(=O)N1CCC2(CCN(C(=O)Nc3cccc(C#N)c3)CC2)CC1 |  | -1.38% (inactive)
36 | Cc1ccc(OCCCC(=O)NCc2ccco2)cc1 | 14.1 µM (active) | 
37 | COc1ncc2nc(C)c(=O)n(-c3ccccc3)c2n1 |  | -12.6% (inactive)
38 | O=c1sc2ccccc2n1CCCOc1ccccc1 | 12.6 µM (active) | 
39 | O=C(NC(N1CCCC1)C(Cl)(Cl)Cl)c1ccccc1 (stereo not given) |  | -51.1% (inactive)
40 | CCOC(=O)N1CCC(NC(=O)CSCc2cnn(-c3ccccc3)c2-n2cccc2)CC1 | 4.47 µM (active) | 
41 | S=C(Nc1cccc(Cl)c1)NC1CCCCC1 |  | 8.71% (inactive)
42 | COCCn1c(=O)c(C)nc2cnc(N(C)C)nc21 |  | 20.5% (inactive)
43 | CC(=O)N[C@@H](CC(=O)O)C(=O)O |  | 5.33% [at 25.6 µM] (inactive)
44 | CC(=O)NNC(=O)N1Cc2ccccc2Oc2ccc(Cl)cc21 |  | -14.7% (inactive)
45 | Cc1ccc(C)c(C(=N)c2ccccc2Cc2ccccc2)c1 |  | -26.1% [at 11.4 µM] (inactive)
